# Laboratory results published in PubChem BioAssay (Tox21).
# A number with no mark means an inactive call. Inconclusive results are not listed. Where a call stands in place of a potency, no number is given. Calls of active or inactive are those of the source. Unless noted, calls follow the shape of the dose curve; as a rule, active = well fitted curve in the direction sought with a large enough effect in the repeat runs; inconclusive = weak or mixed curves; inactive = no such curve, though single readings can be large; an effect the other way counts as inactive or inconclusive.
# Tests used:
# [1] = qHTS assay to identify small molecule agonists of the sonic hedgehog signaling (Shh) pathway (AID 1259368; calls by dose curve;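 also: NIH/3T3-derived 3T3Gli1-Luc cells carrying a stable Gli1-driven firefly luciferase reporter; series mostly up to about 92 µM; nearly all actives have a fitted effect of over 15% in size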)
# How it was run: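 Mouse fibroblast (NIH/3T3) reporter cells with stably integrated Gli1-Luc were treated 24 hr with compound; firefly luciferase luminescence served as the read-out.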
# [2] = target: Estrogen receptor beta (Homo sapiens) (UniProt Q92731); assay: qHTS assay to identify small molecule antagonists of the estrogen receptor beta (ER-beta) signaling pathway (AID 1259378; active = well fitted inhibition curve with a large enough effect in the signal ratio in the repeat runs, not every such curve was filed as active; the % refers to the signal ratio; also: potency is read from the fitted curve at half-maximal effect)
# How it was run: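 ER-beta-UAS-bla HEK293T (GripTite) cells in 2% charcoal-stripped FBS medium were preincubated 6 hr at 37C, dosed with compound, then stimulated with 1 nM E2 (final) for 16 hr; beta-lactamase reporter read by B/G FRET fluorescence after 2 hr substrate loading.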
# [3] = qHTS assay to identify small molecule agonists of the androgen receptor (AR) signaling pathway in the presence of an antagonist - cell viability counter screen (AID 1259379); also: nearly all actives have a fitted effect of over 25% in size; also: potency is read from the fitted curve at half-maximal effect;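 as to activity change, negative = cytotoxicity: MDA-kb2 human breast cancer cells carrying an MMTV luciferase reporter; series mostly up to about 92 µM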
# How it was run: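 A CellTiter-Fluor read-out measured viability of MDA-kb2 reporter cells (MMTV promoter with AR and GR response elements). Treatment: nilutamide 3.0uM final with compounds at 15 concentrations, 16 hr, 37C, 0% CO2.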
# [4] = qHTS assay to identify small molecule agonists of the estrogen receptor beta (ER-beta) signaling pathway - cell viability counter screen (AID 1259380); also: nearly all actives have a fitted effect of over 30% in size; also: potency is read from the fitted curve at half-maximal effect
# How it was run: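 Cells used were ER-beta-UAS-bla HEK293T in medium with 2% charcoal-stripped FBS. They were treated for 16 hr at 37C. Viability came from CellTiter-Glo luminescence.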
# [5] = qHTS assay to identify small molecule antagonists of the estrogen receptor beta (ER-beta) signaling pathway - cell viability counter screen (AID 1259382); also: series mostly up to about 92 µM; nearly all actives have a fitted effect of over 55% in size
# How it was run: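 Agonist-stimulated (1nM E2) ER-beta-UAS-bla HEK293T cells are incubated with library compounds for 16 hr at 37C. Cell viability is then assessed in the reporter-assay wells by adding CellTiter-Glo and reading luminescence after 30 min.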
# [6] = qHTS assay to identify small molecule agonists or antagonists of the thyroid stimulating hormone receptor (TSHR) signaling pathway - wild type cell line counter screen (AID 1259384; calls by dose curve)
# How it was run: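 Wild-type HEK293 cells were plated 18 h at 37 C/5% CO2, pin-dosed with compound plus Ro20-1724 medium, held 30 min at room temperature, then given cAMP-d2 and anti-cAMP-cryptate; fluorescence was read after 1 h. Fifteen concentrations, triplicate.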
# [7] = target: Thyrotropin receptor (Homo sapiens) (UniProt P16473); assay: qHTS assay to identify small molecule antagonists of the thyroid stimulating hormone receptor (TSHR) signaling pathway (AID 1259385; calls by dose curve; also: nearly all actives have a fitted effect of over 20% in size)
# How it was run: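 TSHR-HEK293 cells were plated and held 18 h at 37C/5% CO2, then given compound plus Ro20-1724 and stimulated with TSH at 1.5 ng/mL final. After 30 min at room temperature, cAMP was detected with cAMP-d2/anti-cAMP-cryptate (1 h) by fluorescence.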
# [8] = qHTS assay to identify small molecule agonists of the estrogen receptor alpha (ER-alpha) signaling pathway in the presence of an antagonist - cell viability counter screen (AID 1259386);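 also: cells exposed to compounds for 22 h at 37 °C before the viability read; nearly all actives have a fitted effect of over 30% in size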; also: potency is read from the fitted curve at half-maximal effect; as to activity change, negative = cytotoxicity: series mostly up to about 92 µM
# How it was run: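 ICI-182,780 at 10.0nM final accompanies the compound titration (15 concentrations, 22hr, 37C) on VM7Luc4E2 cells. The CellTiter-Fluor fluorescence readout runs in the same wells as the luciferase assay.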
# [9] = target: Progesterone receptor (Homo sapiens) (UniProt P06401); assay: qHTS assay to identify small molecule agonists of the progesterone receptor (PR) signaling pathway (AID 1346784; calls by dose curve; also: nearly all actives have a fitted effect of over 30% in size)
# How it was run: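 Using charcoal-stripped serum (2%) to limit endogenous steroids, PR-UAS-bla HEK 293T cells received compounds for 16 hr at 37C after 6 hr plating; beta-lactamase FRET fluorescence was recorded following 2 hr substrate loading at room temperature.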
# [10] = target: Progesterone receptor (Homo sapiens) (UniProt P06401); assay: qHTS assay to identify small molecule antagonists of the progesterone receptor (PR) signaling pathway (AID 1346795; active = well fitted inhibition curve with a large enough effect in the signal ratio in the repeat runs, not every such curve was filed as active; the % refers to the signal ratio)
# How it was run: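 Inhibition of R5020-induced (1 nM final) beta-lactamase reporter signal in PR-UAS-bla HEK293T cells was scored by FRET fluorescence after overnight (16 hr) compound treatment.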
# [11] = qHTS assay to identify small molecule antagonists of the progesterone receptor (PR) signaling pathway - cell viability counter screen (AID 1346798); also: nearly all actives have a fitted effect of over 50% in size; also: potency is read from the fitted curve at half-maximal effect; as to activity change, negative = cytotoxicity: series mostly up to about 92 µM
# How it was run: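 ATP content as viability readout: CellTiter-Glo luminescence, 30 min room temperature, in PR-UAS-bla HEK293T cells after 16 hr compound/R5020 treatment at 37C and 5% CO2.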
# [12] = qHTS assay to identify small molecule agonists of the progesterone receptor (PR) signaling pathway - cell viability counter screen (AID 1346799; calls by dose curve; also: nearly all actives have a fitted effect of over 45% in size)
# How it was run: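 Cytotoxicity in PR-bla HEK293T cells: 16 h compound, 37C; CellTiter-Glo added post-FRET read; luminescence after 30 min RT.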
# [13] = qHTS assay to identify small molecule agonists of the TGF-beta/Smad signaling pathway (AID 1346859; active = well fitted activation curve with a large enough effect in the signal ratio in the repeat runs, not every such curve was filed as active; the % refers to the signal ratio; also: series mostly up to about 77 µM)
# How it was run: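 Stable Smad binding element-beta-lactamase HEK 293T cells; 5 hr compound exposure at 37 C under 5% CO2; 2 hr room-temperature substrate step; fluorescence excited at 405 nm, collected at 460 nm and 530 nm.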
# [14] = target: Thyrotropin-releasing hormone receptor (Homo sapiens) (UniProt P34981); assay: qHTS assay to identify small molecule antagonists of the thyrotropin-releasing hormone receptor (TRHR) signaling pathway (AID 1346877; active = well fitted inhibition curve with a large enough effect in the repeat runs, not every such curve was filed as active; also: series mostly up to about 51 µM)
# How it was run: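 Screening used HEK293 cells engineered with TRHR, with a brief 5 min room-temperature compound exposure preceding addition of TRH to 1 nM. The read-out was kinetic calcium-dye fluorescence, concentration-response from 15 doses in triplicate.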
# [15] = target: Androgen receptor (Homo sapiens) (UniProt P10275); assay: qHTS assay to identify small molecule agonists of the androgen receptor (AR) signaling pathway in the presence of an antagonist (AID 1259381; calls by dose curve; also: nearly all actives have a fitted effect of over 15% in size)
# How it was run: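 Using human MDA-kb2 cells with an MMTV promoter–luciferase construct (AR and GR response elements), agonist activity is scored under 3.0uM nilutamide (final) co-treatment; 16hr incubation, 37C, luminescence readout via ONE-Glo.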
# [16] = target: Estrogen receptor (Homo sapiens) (UniProt P03372); assay: qHTS assay to identify small molecule agonists of the estrogen receptor alpha (ER-alpha) signaling pathway in the presence of an antagonist (AID 1259383; calls by dose curve; also: top concentration of the series differs between compounds; nearly all actives have a fitted effect of over 15% in size)
# How it was run: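 Using VM7Luc4E2 cells seeded 24hr before treatment, antagonist ICI-182,780 (10.0nM final) was added, followed by compounds at 15 concentrations. Plates incubated 22hr; ONE-Glo luminescence quantified reporter activity.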
# [17] = qHTS assay to identify small molecule antagonists of the TGF-beta/Smad signaling pathway - cell viability counter screen (AID 1346824); also: nearly all actives have a fitted effect of over 50% in size
# How it was run: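 SBE-bla HEK 293T cells were plated overnight at 37 C, then given compounds in DMSO plus TGF-beta1 (added as 0.25 ng/mL solution) for 5 hr. After the bla read, CellTiter-Glo was added to the same wells and luminescence read after 30 min at room temperature.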
# [18] = qHTS assay to identify small molecule agonists of the TGF-beta/Smad signaling pathway - cell viability counter screen (AID 1346829); also: top concentration of the series differs between compounds; nearly all actives have a fitted effect of over 45% in size
# How it was run: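 CellTiter-Glo luminescence readout; SBE-bla HEK 293T cells, overnight plating, compound 5 hr at 37 C/5% CO2, then bla substrate 2 hr RT, then CellTiter-Glo 30 min RT.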
# [19] = target: Estrogen receptor beta (Homo sapiens) (UniProt Q92731); assay: qHTS assay to identify small molecule agonists of the estrogen receptor beta (ER-beta) signaling pathway (AID 1259377; active = well fitted activation curve with a large enough effect in the signal ratio in the repeat runs, not every such curve was filed as active; the % refers to the signal ratio)
# How it was run: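 In HEK293T cells bearing a UAS-beta-lactamase reporter under ER-beta control, DMSO-delivered compounds were incubated for 16 hr at 37C. Activity was detected as fluorescence 2 hours after LiveBLAzer B/G FRET substrate addition.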
# Thyrotropin-releasing hormone receptor (Homo sapiens), sequence (P34981 whole entry, looked up): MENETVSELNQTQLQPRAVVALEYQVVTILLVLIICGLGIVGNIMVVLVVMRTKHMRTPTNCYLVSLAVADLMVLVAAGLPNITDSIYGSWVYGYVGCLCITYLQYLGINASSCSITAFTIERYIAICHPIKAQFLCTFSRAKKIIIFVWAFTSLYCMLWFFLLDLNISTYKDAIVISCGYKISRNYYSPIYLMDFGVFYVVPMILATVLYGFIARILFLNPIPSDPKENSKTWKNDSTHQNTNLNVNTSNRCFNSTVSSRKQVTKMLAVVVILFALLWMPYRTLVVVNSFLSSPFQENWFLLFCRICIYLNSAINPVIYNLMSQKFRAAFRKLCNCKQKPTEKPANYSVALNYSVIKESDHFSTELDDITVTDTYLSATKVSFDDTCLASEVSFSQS
# Progesterone receptor (Homo sapiens), sequence (P06401 whole entry, looked up): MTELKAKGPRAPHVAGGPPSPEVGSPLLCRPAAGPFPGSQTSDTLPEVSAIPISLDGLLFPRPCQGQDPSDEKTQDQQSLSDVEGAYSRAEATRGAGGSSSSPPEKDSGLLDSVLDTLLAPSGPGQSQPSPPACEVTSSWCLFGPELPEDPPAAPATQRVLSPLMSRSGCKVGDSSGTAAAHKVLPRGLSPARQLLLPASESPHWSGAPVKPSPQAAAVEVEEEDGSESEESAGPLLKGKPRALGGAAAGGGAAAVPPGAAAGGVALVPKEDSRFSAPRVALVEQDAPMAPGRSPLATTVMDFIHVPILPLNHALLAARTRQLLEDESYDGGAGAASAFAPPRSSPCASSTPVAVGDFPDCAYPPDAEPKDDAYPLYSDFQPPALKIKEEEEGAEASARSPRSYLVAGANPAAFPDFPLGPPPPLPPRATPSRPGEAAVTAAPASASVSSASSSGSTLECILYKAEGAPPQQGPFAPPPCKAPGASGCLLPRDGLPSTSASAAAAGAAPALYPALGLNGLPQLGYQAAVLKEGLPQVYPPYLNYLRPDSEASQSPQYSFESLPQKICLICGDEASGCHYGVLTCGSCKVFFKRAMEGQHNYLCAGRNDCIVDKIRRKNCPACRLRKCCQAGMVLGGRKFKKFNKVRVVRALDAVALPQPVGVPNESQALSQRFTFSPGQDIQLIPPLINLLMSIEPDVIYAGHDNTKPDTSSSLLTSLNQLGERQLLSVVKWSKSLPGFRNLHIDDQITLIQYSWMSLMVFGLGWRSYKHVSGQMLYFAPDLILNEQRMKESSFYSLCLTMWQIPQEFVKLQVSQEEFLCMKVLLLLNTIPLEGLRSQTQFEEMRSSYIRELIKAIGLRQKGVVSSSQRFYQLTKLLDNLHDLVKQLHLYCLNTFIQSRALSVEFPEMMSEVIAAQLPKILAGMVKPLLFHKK
# Estrogen receptor beta (Homo sapiens), sequence (Q92731 whole entry, looked up): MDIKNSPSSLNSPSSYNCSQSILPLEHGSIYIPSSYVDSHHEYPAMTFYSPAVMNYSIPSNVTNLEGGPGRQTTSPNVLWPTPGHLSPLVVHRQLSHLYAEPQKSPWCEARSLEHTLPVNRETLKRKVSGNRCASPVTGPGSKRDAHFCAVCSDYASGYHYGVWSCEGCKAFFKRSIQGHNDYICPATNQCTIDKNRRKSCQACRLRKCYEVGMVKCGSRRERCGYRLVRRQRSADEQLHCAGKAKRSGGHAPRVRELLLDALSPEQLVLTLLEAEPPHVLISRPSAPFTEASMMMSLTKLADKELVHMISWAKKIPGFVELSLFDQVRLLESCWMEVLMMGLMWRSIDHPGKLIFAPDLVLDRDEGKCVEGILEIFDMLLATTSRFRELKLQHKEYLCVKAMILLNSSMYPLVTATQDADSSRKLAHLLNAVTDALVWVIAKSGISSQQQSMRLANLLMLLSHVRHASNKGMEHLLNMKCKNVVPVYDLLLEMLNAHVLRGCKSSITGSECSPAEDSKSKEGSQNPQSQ
# Thyrotropin receptor (Homo sapiens), sequence (P16473 whole entry, looked up): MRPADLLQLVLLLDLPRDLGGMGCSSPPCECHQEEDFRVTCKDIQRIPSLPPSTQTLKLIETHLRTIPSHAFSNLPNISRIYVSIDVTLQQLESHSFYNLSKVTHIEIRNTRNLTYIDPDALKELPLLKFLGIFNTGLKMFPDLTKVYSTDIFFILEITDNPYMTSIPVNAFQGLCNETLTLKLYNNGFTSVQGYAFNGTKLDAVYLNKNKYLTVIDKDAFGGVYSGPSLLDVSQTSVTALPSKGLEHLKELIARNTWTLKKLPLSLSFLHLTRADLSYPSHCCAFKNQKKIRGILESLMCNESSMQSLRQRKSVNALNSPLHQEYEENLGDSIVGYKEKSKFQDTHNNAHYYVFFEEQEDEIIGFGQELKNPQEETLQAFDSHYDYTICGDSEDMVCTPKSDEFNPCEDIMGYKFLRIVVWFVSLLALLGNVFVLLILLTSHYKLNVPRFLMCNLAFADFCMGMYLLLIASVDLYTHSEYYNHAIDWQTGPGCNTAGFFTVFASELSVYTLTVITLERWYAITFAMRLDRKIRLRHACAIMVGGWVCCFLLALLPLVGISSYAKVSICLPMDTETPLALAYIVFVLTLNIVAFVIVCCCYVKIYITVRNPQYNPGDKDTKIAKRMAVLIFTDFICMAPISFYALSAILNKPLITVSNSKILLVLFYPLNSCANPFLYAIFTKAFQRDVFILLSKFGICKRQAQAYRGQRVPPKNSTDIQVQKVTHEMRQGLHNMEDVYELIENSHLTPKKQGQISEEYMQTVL
# Estrogen receptor (Homo sapiens), sequence (P03372 whole entry, looked up): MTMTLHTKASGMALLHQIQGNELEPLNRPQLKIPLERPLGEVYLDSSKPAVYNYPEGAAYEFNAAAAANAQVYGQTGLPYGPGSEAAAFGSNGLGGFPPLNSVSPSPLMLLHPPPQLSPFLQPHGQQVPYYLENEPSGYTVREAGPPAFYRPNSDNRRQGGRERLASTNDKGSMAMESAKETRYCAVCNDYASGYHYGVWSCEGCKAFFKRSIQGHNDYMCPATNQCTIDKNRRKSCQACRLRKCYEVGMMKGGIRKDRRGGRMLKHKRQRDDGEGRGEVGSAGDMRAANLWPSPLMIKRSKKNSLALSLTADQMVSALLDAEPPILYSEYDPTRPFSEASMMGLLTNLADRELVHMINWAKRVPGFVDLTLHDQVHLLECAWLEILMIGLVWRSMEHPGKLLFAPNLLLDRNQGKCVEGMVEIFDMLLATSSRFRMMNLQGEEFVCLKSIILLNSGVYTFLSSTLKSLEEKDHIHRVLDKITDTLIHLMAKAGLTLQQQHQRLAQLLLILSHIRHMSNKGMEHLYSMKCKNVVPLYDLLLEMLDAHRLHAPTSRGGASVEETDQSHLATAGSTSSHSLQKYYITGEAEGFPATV
# Androgen receptor (Homo sapiens), sequence (P10275 whole entry, looked up): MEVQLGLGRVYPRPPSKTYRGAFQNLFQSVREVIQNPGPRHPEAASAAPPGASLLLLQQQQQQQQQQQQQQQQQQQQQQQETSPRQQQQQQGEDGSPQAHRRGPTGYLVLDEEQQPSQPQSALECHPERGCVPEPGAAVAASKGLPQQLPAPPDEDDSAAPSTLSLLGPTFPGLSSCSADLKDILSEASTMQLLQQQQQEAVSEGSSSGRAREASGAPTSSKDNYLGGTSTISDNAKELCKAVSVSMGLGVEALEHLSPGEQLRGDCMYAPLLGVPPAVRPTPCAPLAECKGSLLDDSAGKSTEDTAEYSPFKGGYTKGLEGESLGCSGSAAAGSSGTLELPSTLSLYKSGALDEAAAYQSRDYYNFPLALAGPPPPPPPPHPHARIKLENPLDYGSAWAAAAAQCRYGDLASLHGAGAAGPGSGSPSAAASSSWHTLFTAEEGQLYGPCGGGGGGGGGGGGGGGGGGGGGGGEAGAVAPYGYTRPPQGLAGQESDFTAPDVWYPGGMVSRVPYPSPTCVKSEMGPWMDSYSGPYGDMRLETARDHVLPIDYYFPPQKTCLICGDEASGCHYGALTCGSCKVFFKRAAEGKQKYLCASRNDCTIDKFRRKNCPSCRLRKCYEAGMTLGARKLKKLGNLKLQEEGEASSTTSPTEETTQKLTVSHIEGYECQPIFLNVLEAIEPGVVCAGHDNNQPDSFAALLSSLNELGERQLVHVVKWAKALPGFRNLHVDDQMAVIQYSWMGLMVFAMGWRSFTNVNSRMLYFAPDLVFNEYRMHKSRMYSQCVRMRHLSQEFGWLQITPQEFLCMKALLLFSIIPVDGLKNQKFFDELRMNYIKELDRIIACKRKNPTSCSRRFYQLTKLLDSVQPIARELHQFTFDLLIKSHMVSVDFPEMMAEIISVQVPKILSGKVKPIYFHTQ
structure (smiles),measurement,setting,value
CC(=O)OCC[N+](C)(C)C,Potency,[1],inactive
same,Potency,[2],inactive
same,Potency,[3],inactive
same,Potency,[4],inactive
same,Potency,[5],inactive
same,outcome,[6],inactive
same,Potency,[7],inactive
same,Potency,[8],inactive
same,Potency,[9],inactive
same,Potency,[10],inactive
same,Potency,[11],inactive
same,Potency,[12],inactive
same,Potency,[13],inactive
same,outcome,[14],inactive
O=[N+]([O-])c1cc(C2CCCCC2)c(O)c([N+](=O)[O-])c1,Potency,[1],inactive
same,Potency,[3],24.3 µM (active)
same,Potency,[4],inactive
same,Potency,[15],inactive
same,Potency,[5],inactive
same,Potency,[16],inactive
same,outcome,[6],inactive
same,Potency,[7],inactive
same,Potency,[8],15.3 µM (active)
same,Potency,[17],inactive
CCC1NC(=O)c2cc(S(N)(=O)=O)c(Cl)cc2N1 (stereo unspecified),Potency,[1],inactive
same,Potency,[2],inactive
same,Potency,[3],inactive
same,Potency,[5],inactive
same,outcome,[6],inactive
same,Potency,[7],inactive
same,Potency,[8],inactive
same,Potency,[9],inactive
same,Potency,[10],inactive
same,Potency,[11],inactive
same,Potency,[12],inactive
same,Potency,[17],inactive
same,Potency,[18],inactive
same,Potency,[13],inactive
same,outcome,[14],inactive
CC(CCC(=O)O)C(=O)O (stereo unspecified),Potency,[1],inactive
same,Potency,[19],inactive
same,Potency,[2],inactive
same,Potency,[3],inactive
same,Potency,[4],inactive
same,Potency,[5],inactive
same,outcome,[6],inactive
same,Potency,[7],inactive
same,Potency,[9],inactive
same,Potency,[10],inactive
same,Potency,[11],inactive
same,Potency,[12],inactive
same,Potency,[17],inactive
same,Potency,[18],inactive
same,Potency,[13],inactive
same,outcome,[14],inactive
COC(=O)CS,Potency,[1],inactive
same,Potency,[19],inactive
same,Potency,[3],inactive
same,Potency,[5],inactive
same,Potency,[16],inactive
same,outcome,[6],inactive
same,Potency,[7],inactive
same,Potency,[9],inactive
same,Potency,[11],inactive
same,Potency,[12],inactive
same,Potency,[17],inactive
same,Potency,[18],inactive
same,Potency,[13],inactive
same,outcome,[14],inactive
COc1ccc(OC(=O)N(CC(=O)O)Cc2ccc(OCCc3nc(-c4ccccc4)oc3C)cc2)cc1,Potency,[1],inactive
same,Potency,[2],23.7 µM (active)
same,Potency,[3],inactive
same,Potency,[4],16.8 µM (active)
same,Potency,[5],inactive
same,Potency,[16],inactive
same,outcome,[6],inactive
same,Potency,[7],inactive
same,Potency,[9],inactive
same,Potency,[10],inactive
same,Potency,[12],inactive
same,Potency,[17],inactive
same,Potency,[18],inactive
same,outcome,[14],inactive
O=C1C(=O)c2ccccc2C(O)=C1C1CCC(c2ccc(Cl)cc2)CC1 (stereo unspecified),Potency,[1],inactive
same,Potency,[19],inactive
same,Potency,[3],23.7 µM (active)
same,Potency,[4],2.66 µM (active)
same,Potency,[16],inactive
same,Potency,[8],inactive
same,Potency,[9],inactive
same,Potency,[10],inactive
same,Potency,[11],inactive
same,Potency,[12],inactive
same,Potency,[18],inactive
same,Potency,[13],inactive
same,outcome,[14],inactive
CC(C)Nc1cccnc1N1CCN(C(=O)c2cc3cc(NS(C)(=O)=O)ccc3[nH]2)CC1,Potency,[1],inactive
same,Potency,[2],inactive
same,Potency,[3],inactive
same,Potency,[4],26.6 µM (active)
same,Potency,[16],inactive
same,outcome,[6],inactive
same,Potency,[7],inactive
same,Potency,[8],inactive
same,Potency,[12],inactive
same,Potency,[17],inactive
same,Potency,[18],inactive
same,Potency,[13],inactive
Cc1cc(=O)c2c(O)c3c(O)cc(=O)c4c3c3c(cc(O)c1c23)C(C)(C)C=4O,activity change,[1],"-5.72% [at 18.9 µM, stronger effect = higher value]"
same,activation,[19],-11.3% [at 19 µM]
same,Potency,[3],1.46 µM (active)
same,cAMP activity change,[6],14.8% [at 18.9 µM]
same,"activity change, negative = cytotoxicity",[8],-17.3% [at 19 µM]
same,activation,[9],-2.51% [at 19 µM]
same,"activity, negative = inhibition",[14],1.99% [at 10.5 µM]
Oc1cc2c(cc1O)[C@H]1c3ccc(O)c(O)c3OC[C@@]1(O)C2,Potency,[1],inactive
same,Potency,[19],inactive
same,Potency,[3],61.9 µM (active)
same,Potency,[4],inactive
same,Potency,[5],inactive
same,Potency,[16],inactive
same,Potency,[8],27.6 µM (active)
same,Potency,[17],inactive
same,Potency,[18],inactive
same,Potency,[13],inactive
same,outcome,[14],inactive
C=CC(=O)[O-].C=CC(=O)[O-].[Zn+2],Potency,[1],inactive
same,Potency,[19],inactive
same,Potency,[2],inactive
same,Potency,[3],inactive
same,Potency,[4],inactive
same,Potency,[16],inactive
same,outcome,[6],inactive
same,Potency,[8],inactive
same,Potency,[11],67 µM (active)
same,Potency,[17],inactive
same,Potency,[18],inactive
same,Potency,[13],inactive
CN(C(=O)CN(CCO)CC(=O)N(C)C(C)(C)Cc1ccccc1)C(C)(C)Cc1ccccc1,Potency,[1],inactive
same,Potency,[19],inactive
same,Potency,[2],inactive
same,Potency,[3],inactive
same,Potency,[4],inactive
same,Potency,[5],inactive
same,Potency,[8],inactive
same,Potency,[10],inactive
same,Potency,[11],inactive
same,Potency,[12],inactive
same,Potency,[17],inactive
same,Potency,[13],inactive
same,outcome,[14],inactive
